Data as given in PubChem BioAssay (EPA / NIEHS).
Records with an inconclusive call do not appear. The source made the active and inactive calls. Rule for the calls: active = hit-call score of the fitted dose curve at least 0.9, where 1 is the maximum; inconclusive = response in the unintended direction; inactive = score below 0.9.

Assay: ACEA_ER_AUC_viability: ACEA Biosciences xCELLigence Real-Time Cell Analysis on Estrogen Receptor Agonism for Viability (AID 2283782);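 note: hit means loss of impedance signal meaning reduced cell growth or viability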
How it was run: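 Viability endpoint: reduced impedance area under the curve relative to DMSO, recorded by real-time electrode sensing over ~80 h of continuous exposure. Duplicate plates of T47D in hormone-depleted medium; eight concentrations, 1:4 dilutions, 100 uM maximum.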

SMILES | AC50 | outcome
O=C(CC(=O)C(F)(F)C(F)(F)C(F)(F)F)c1cccs1 | 113 µM (active) | –
CCC(=O)O | – | inactive
C=CCOCC(CO)(CO)CO | – | inactive
CC(C)(O)C(=O)c1ccccc1 | – | inactive
CCCCCCCCC(C)=O | 9.92 µM (active) | –
CCC(C)c1nccnc1OC (stereo unspecified) | – | inactive
O=C1C=CC(=O)N1c1cccc(N2C(=O)C=CC2=O)c1 | 23.6 µM (active) | –
O=S(=O)(O)c1ccccc1 | – | inactive
CCCCN(C)C | – | inactive
NCCN | – | inactive
CCOC=C(C(=O)OCC)C(=O)OCC | – | inactive
COc1cccc(O)c1 | – | inactive
CCC(C)c1ccccc1O (stereo unspecified) | 79.7 µM (active) | –
Cc1ccc(S(=O)(=O)O)cc1 | – | inactive
COC(O)c1ccccc1 (stereo unspecified) | – | inactive
O=C(O)CCC(F)(F)C(F)(F)C(F)(F)C(F)(F)C(F)(F)F | – | inactive
Cc1ccc(C)c(S(=O)(=O)O)c1 | – | inactive
Cc1cc(C(C)(C)C)c(O)c(C(C)(C)C)c1 | 79.4 µM (active) | –
C/C=C/C(=O)C1=C(C)CCCC1(C)C | – | inactive
O=C1c2ccc(O)c(O)c2C(=O)c2c(O)ccc(O)c21 | 6.67 µM (active) | –
C=CC(=O)OCCC(F)(F)C(F)(F)C(F)(F)C(F)(F)C(F)(F)C(F)(F)C(F)(F)C(F)(F)F | – | inactive
CCCCC(CC)C(=O)OCCOCCOCCOCCOC(=O)C(CC)CCCC (stereo unspecified) | – | inactive
C=CC(=O)OCCN(CC)CC | – | inactive
CCCCCCCCCCCCOC(=O)c1cc(O)c(O)c(O)c1 | 2.97 µM (active) | –
Cc1ccc(C(=O)c2ccccc2)cc1 | 72.3 µM (active) | –
O=S(=O)(O)C(F)(F)C(F)(F)C(F)(F)C(F)(F)C(F)(F)C(F)(F)C(F)(F)C(F)(F)C(F)(F)C(F)(F)F | – | inactive
